Test results reported in PubChem BioAssay AID1159580 (chemical genetic matrix, 2015).
Several values for one entry are separate records, joined by “and”; a condition that tells them apart may be missing. Equal entries are not always repeated. In all, about 5,500 compounds went through this assay and about 2,000 (36%) were called active. Another 18% or so got no clear call; they are omitted. No stated cut-off is given here; in the data, active means normalized growth mostly below about 0.91 (no sharp cut-off); inconclusive means no clear call, values can overlap the other calls; inactive means mostly above about 0.92. The list shows a part of the results.

Assay: chemical genetic growth profiling, strain panel (AID 1159580);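 further: tested at 20 µM; growth read once vehicle control cultures reached saturation at 30 °C; 1 = growth at the plate median or of vehicle wells; lower values mean less growth of the strain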
Settings: S. cerevisiae deletion strains, growth OD

Measured: normalized growth

COc1cc(-c2coc3cc(OC)c(OC)c(OC)c3c2=O)cc(OC)c1OC
inactive: locus YAL013W, strain DEP1, active compounds read low 0.994 | locus YAL021C, strain ccr4, active compounds read low 1 | locus YAL026C, strain drs2, active compounds read low 1.01 | locus YAL030W, strain snc1, active compounds read low 1.01 | locus YBL061C, strain skt5, active compounds read low 0.996 | locus YBR009C, strain hhf1, active compounds read low 0.993 | locus YBR021W, strain FUR4, active compounds read low 1.02 | locus YBR023C, strain chs3, active compounds read low 0.991 | locus YBR171W, strain sec66, active compounds read low 0.99 | locus YBR229C, strain ROT2, active compounds read low 1 | locus YBR231C, strain swc5, active compounds read low 0.969 | locus YBR279W, strain paf1, active compounds read low 1.01 | locus YCL011C, strain gbp2, active compounds read low 1 | locus YCL016C, strain dcc1, active compounds read low 0.987 | locus YCL029C, strain bik1, active compounds read low 0.973 | locus YCL061C, strain MRC1, active compounds read low 1.01 | locus YCL069W, strain vba3, active compounds read low 1.01 | locus YCR088W, strain abp1, active compounds read low 1.01 | locus YDL005C, strain med2, active compounds read low 0.996 | locus YDL035C, strain GPR1, active compounds read low 1.03 | locus YDL040C, strain nat1, active compounds read low 0.995 | locus YDL074C, strain BRE1, active compounds read low 1.02 | locus YDL101C, strain DUN1, active compounds read low 0.981 | locus YDL185W, strain tfp1, active compounds read low 0.968 | locus YDL192W, strain arf1, active compounds read low 1.03 | locus YDR001C, strain nth1, active compounds read low 0.999 | locus YDR069C, strain doa4, active compounds read low 1.01 | locus YDR101C, strain arx1, active compounds read low 1.06 | locus YDR137W, strain rgp1, active compounds read low 1.01 | locus YDR159W, strain sac3, active compounds read low 0.947 | locus YDR162C, strain NBP2, active compounds read low 1.03 | locus YDR195W, strain ref2 0.963 | locus YDR297W, strain sur2, active compounds read low 1.01 | locus YDR318W, strain mcm21, active compounds read low 0.993 | locus YDR334W, strain swr1, active compounds read low 0.994 | locus YDR335W, strain msn5, active compounds read low 1 | locus YDR388W, active compounds read low 0.985 | locus YDR392W, strain spt3, active compounds read low 0.888 | locus YDR502C, strain sam2, active compounds read low 0.985 | locus YEL003W, strain gim4, active compounds read low 0.992 | locus YEL037C, strain rad23, active compounds read low 1 | locus YEL061C, strain CIN8 (second series), active compounds read low 1 | locus YEL061C, strain CIN8, active compounds read low 0.994 | locus YER015W, strain faa2, active compounds read low 1 | locus YER016W, strain bim1, active compounds read low 0.999 | locus YER110C, active compounds read low 0.968 | locus YER111C, strain swi4, active compounds read low 0.989 | locus YER155C, strain BEM2 (second series), active compounds read low 0.968 | locus YER155C, strain BEM2, active compounds read low 0.984 | locus YER167W, strain BCK2, active compounds read low 1 | locus YFR010W, strain ubp6, active compounds read low 0.996 | locus YGL078C, strain dbp3, active compounds read low 0.975 | locus YGL086W, strain mad1, active compounds read low 1.01 | locus YGL167C, strain pmr1, active compounds read low 1 | locus YGL173C, strain kem1, active compounds read low 1 | locus YGL227W, strain vid30, active compounds read low 0.99 | locus YGL240W, strain doc1, active compounds read low 0.987 | locus YGL248W, strain PDE1, active compounds read low 0.965 | locus YGL253W, strain hxk2, active compounds read low 0.996 | locus YGR135W, strain pre9, active compounds read low 0.952 | locus YGR252W, strain gcn5, active compounds read low 1.01 | locus YHR013C, strain ard1, active compounds read low 0.996 | locus YHR027C, strain rpn1, active compounds read low 0.997 | locus YHR030C, strain SLT2, active compounds read low 0.997 and 1.06 | locus YHR079C, strain IRE1 (second series), active compounds read low 0.992 | locus YHR079C, strain IRE1, active compounds read low 1.02 | locus YHR094C, strain hxt1, active compounds read low 1 | locus YHR129C, strain ARP1, active compounds read low 0.996 | locus YHR142W, strain chs7, active compounds read low 0.994 | locus YHR200W, strain rpn10, active compounds read low 1.01 | locus YIL066C, strain RNR3, active compounds read low 1 | locus YIL073C, strain SPO22, active compounds read low 0.921 | locus YIL125W, strain kgd1, active compounds read low 1.01 | locus YIR030C, strain dcg1, active compounds read low 0.989 | locus YJL092W, strain hpr5, active compounds read low 1.01 | locus YJL095W, strain BCK1 (second series), active compounds read low 1 | locus YJL095W, strain BCK1, active compounds read low 0.986 and 1.07 | locus YJL115W, strain asf1, active compounds read low 1 | locus YJL129C, strain trk1, active compounds read low 0.988 | locus YJL134W, strain LCB3, active compounds read low 1 | locus YJL154C, strain vps35, active compounds read low 0.99 | locus YJL164C, strain tpk1, active compounds read low 1 | locus YJL166W, strain qcr8, active compounds read low 0.999 | locus YJL168C, strain set2, active compounds read low 0.993 | locus YJL187C, strain SWE1 (second series), active compounds read low 0.968 | locus YJR043C, strain POL32, active compounds read low 1.04
